According to PubChem BioAssay AID624263 (National Center for Advancing Translational Sciences (NCATS), 2012):
“And” between values parts separate entries of the source, which are not always exact repeats. Identical values can stand only once. Among all 410,000 compounds or so, about 820 (0.2%) were called active. About 2% were inconclusive and are not listed. Calls come from the whole dose curve; as a rule, active = well fitted activation curve with a large enough effect; inconclusive = small, poorly fitted or top-dose-only effect; inactive = flat fitted curve, though single readings scatter; cell line not stated here. The full list was thinned out, with actives kept by preference. More than one record can exist for a structure, and the calls need not agree.

assay: A Quantitative High throughput Screen to Identify Chemical Modulators of PINK1 Expression; conditions: PINK1 immunofluorescence, high-content cytometry, 24 h; series mostly up to 76.6 µM; activation (PINK1 increase): at the top concentration; note: nearly all actives have a fitted effect of over 65% in size; for activation (PINK1 increase): % of control where 0% means no effect
Text: The overall goal of this project is to develop new tools for understanding and treating the mitochondrial basis for neurodegenerative disease such as Parkinson's disease (PD). The PINK1 campaign was developed from recent data pointing towards mitochondrial dysfunction as a major contributor to dopaminergic neuron loss. The discovery of PINK1/Parkin mediated mitophagy has highlighted the potential for mitochondrial quality control as a novel target for therapeutic intervention. […] A second aim of this project is the development of chemical probes to study the mechanics of mitochondrial quality control. As the PINK1/Parkin mitophagy pathway is a relative recent discovery, no specific chemical probes are available that modulate the process. Presently, only crude tools that cause nonspecific mitochondrial damage are available. To advance the understanding of mitophagy, specific, well characterized chemicals that target various steps of mitophagy regulation need to be developed. New chemical probes may have the ability to dynamically manipulate mitophagy in model organisms such as rodents and zebrafish, advancing our understanding of the process in development and disease. This HTS campaign seeks to discover an activator of PINK1 expression by modulation at the level of post-translational processing.
The PINK1 assay determines the amount and localization of PINK1 protein in a cell using a combination of immunofluorescence and cell staining. The goal of the assay is to determine small molecules that can increase the expression of Pink1 on or inside the cell's mitochondria (ideally without mitochondrial depolarization) using a stable cell line. Since PINK1 protein is rapidly degraded in un-perturbed cells, compounds that induce the enhancement of PINK1 protein expression are identified by determining PINK1 immunofluorescence in conjunction with a mitochondrial, cell, and nuclear marker post fixation. To facilitate rapid high content screening, the primary assay is run in a decision-based HTS mode where compound titration data collected by laser-scanning microplate cytometers is processed and only promising compound series are passed off for high content drill down.
1 Add cells to black, clear-bottom, low-base 1536-well plates 6 uL (250 cells/well)
2 Incubate in TC incubator (12 hours)
3 Pin compounds or DMSO controls 23 nL (5 concentrations per compound set)
4 Dispense CCCP to control columns
5 Incubate in TC incubator 24 hours
6 Aspirate media and fix cells (5 uL of fixative containing nuclear dye)
7 Incubate 15 minutes at RT
8 Wash in PBSTween (12 uL/well)
9 Wash in PBSTriton (12 uL/well)
10 Aspirate wash and add Blocking buffer (4 uL/well)
12 Aspirate block and add primary antibodies 3.5 (uL/well)
13 Incubate 12 hours at 10 degrees C
14 Wash in PBSTween-20 two times (12 uL/well)
15 Aspirate wash and add secondary antibodies (12 uL/well)
17 Wash in PBSTween (12 uL/well)
18 Wash in PBSTween with cell stain (12 uL/well)
19 Read plates on Acumen EX3 and determine Wells2Cells coordinates
Potency is the fitted concentration of half-maximal effect.

| SMILES | activation (PINK1 increase) | Potency |
| --- | --- | --- |
| C(=Nc1ccc(/C=C/c2ccnc3ccccc23)cc1)c1cc2c3c(c1)CCCN3CCC2 | -0.851% (inactive) |  |
| O=C(c1cn(CC2CCCN(Cc3cc4ccccc4s3)C2)nn1)N1CCCC1 (stereo not drawn) | -0.201% (inactive) |  |
| CN(C)c1ccc(/C=N\Nc2ccc([N+](=O)[O-])cc2[N+](=O)[O-])cc1Cl | 0.417% (inactive) |  |
| N#Cc1ccc(C(=O)Nc2nc(-c3cccs3)c(C(=O)C(F)(F)F)s2)cc1 |  | 6.31 µM (active) |
| Cc1nc2cnc(N3CCNCC3)nc2n(Cc2ccc(F)cc2)c1=O | -0.606% (inactive) |  |
| Cc1ncc2c(c1CNS(=O)(=O)N(C)C)CCN(C(=O)c1ccccc1F)C2 | -0.0214% (inactive) |  |
| CC(C)Cc1cc(C(=O)NCCc2ccccc2)no1 | 0.759% (inactive) |  |
| CN(C)c1ccc(/C=C/c2sc3ccccc3[n+]2C)cc1 |  | 44.7 µM (active) |
| CC(=O)N1CCC(N(C(=O)Nc2ccc(Cl)cc2)C(C)C)CC1 | 0.539% (inactive) |  |
| Cc1cc(-c2ccnc(-n3ncc(C(=O)NCCc4ccncc4)c3C)n2)c(C)s1 | 0.637% (inactive) |  |
| COc1cc(C)c(CN2CCc3nnc(C(C)NC(=O)c4cccnc4)n3CC2)cc1C (stereo not drawn) | 0.397% (inactive) |  |
| CN(C)c1ccc(C=Nc2ccc(/C=C/c3ccnc4ccccc34)cc2)cc1 | -0.636% (inactive) |  |
| O=C(CSc1nc2cc3c(cc2c(=O)n1CCC1=CCCCC1)OCO3)NCc1ccco1 | 11.5% (inactive) |  |
| Cn1cccc1C(=O)N1CCC2(CC1)CN(c1cccc(-c3ccccc3)c1)C2 | 0.654% (inactive) |  |
| CCCCOc1ccc(C(=O)NO)cc1 | 1.55% (inactive) |  |
| COc1ccccc1C1CN(Cc2ccccc2O)Cc2ccccc2O1 (stereo not drawn) | 0.0982% (inactive) |  |
| COc1ccccc1CNC(=O)C1CCN(c2nc3ccccc3o2)CC1 |  | 2.82 µM (active) |
| CC(O)(COc1ccccc1)c1ccc2c(c1)CN(Cc1cn[nH]c1-c1ccc(F)cc1)CCO2 (stereo not drawn) | -0.0916% (inactive) |  |
| N#C/C(=C/c1ccc(N2CCCCC2)o1)C(=O)NCCc1c[nH]c2ccccc12 |  | 11.2 µM (active) |
| O=C(CN1Cc2ccccc2OC(c2ccccc2)C1)N1CCCCC1c1cccnc1 (stereo not drawn) | 0.558% (inactive) |  |
| COc1ccccc1C(=O)N[C@@H]1c2ccccc2C2(CCN(Cc3nc(C(C)C)cs3)CC2)[C@H]1O | -1.21% (inactive) |  |
| CSc1nsc(NC(=O)Nc2ccccc2)n1 |  | 22.4 µM (active) |
| CCOC(=O)c1c(NC(=O)c2ccc(S(=O)(=O)N(CC)CC)cc2)sc2c1CCCCC2 | -1.12% (inactive) |  |
| COc1ccccc1-c1ccnc(-n2ncc(C(=O)NCCCN3CCOCC3)c2C)n1 | 0.284% (inactive) |  |

| SMILES | activation (PINK1 increase) | Potency |
| --- | --- | --- |
| CN(C(=O)CSc1nnc(NC(=O)Nc2ccccc2)s1)c1ccccc1 | 1.45% (inactive) |  |
| Cc1ccc(S(=O)(=O)NCCN2CCOCC2)cc1C |  | 14.1 µM (active) |
| OCC1CCCN(c2nc3cc4c(cc3cc2CNCc2cccs2)OCO4)C1 (stereo not drawn) | -0.93% (inactive) |  |
| CCCCN(C)c1nnc(NC(=O)Nc2ccc(Br)c(C)c2)s1 | 0.951% (inactive) |  |
| COc1cc(=O)n2c(c1C(=O)NC(C)c1ccco1)CCN(Cc1cc(C)cc(C)c1)CC2 (stereo not drawn) | 0.333% (inactive) |  |
| O=C(Nc1nnc(S(=O)(=O)N2CCCCCC2)s1)c1cccc(Br)c1 |  | inactive and 28.2 µM (active) |
| CC12CCC(C(=O)N(CCC#N)CCC#N)(CC1=O)C2(C)C (stereo not drawn) |  | 5.01 µM (active) |
| O=C(CCc1ccccc1)Nc1ccc(NC(=O)C2CC2)nc1 | -1.31% (inactive) |  |
| COC(=O)c1ccccc1-c1cc(C)cc2c1OC(CNC(=O)C1CCOC1)C2 (stereo not drawn) | -0.262% (inactive) |  |
| COc1cc(-c2cccnc2)cc2c1OCCN(C(=O)Cc1csc(C)n1)C2 | 0.58% (inactive) |  |
| O=C(Nc1ccc([N+](=O)[O-])cc1)c1cnn2c1NC(=C1CC1)C=C2C(F)F | -0.0813% (inactive) |  |
| N#Cc1ccc[n+](CC(=O)c2ccc(O)c(O)c2)c1 | 0.262% (inactive) |  |
| CN(Cc1cccc2ncccc12)C(=O)c1cnn(-c2nccc(-c3ccccc3F)n2)c1C1CC1 | -0.707% (inactive) |  |
| O=Nc1c(O)cc(O)c2ccccc12 | 1.49% (inactive) |  |
| O=[N+]([O-])c1ccc(NS(=O)(=O)c2ccccc2)c(Cl)c1 |  | 39.8 µM (active) |
| O=C(CCCn1c(SCC(=O)c2ccc(F)cc2)nc2ccccc2c1=O)NCc1ccco1 |  | 15.8 µM (active) |
| CCCS(=O)(=O)NCc1c(C)ncc2c1CCN(C(=O)c1ccc(F)c(F)c1)C2 | 0.24% (inactive) |  |
| O=C(c1cccc(Cn2cccn2)c1)N1CCOc2c(cc(-c3csc4ccccc34)cc2OC2CCOC2)C1 (stereo not drawn) | 0.191% (inactive) |  |
| CCOc1ccc(CCNC(=O)c2csc3c2CCCCC3)cc1 | 2.82% (inactive) |  |
| CCc1nc2cc(C(=O)NCC3CCS(=O)(=O)C3)cc(NC(=O)c3ccccc3OC)c2n1C (stereo not drawn) |  | inactive |
| CCC1CN(CCNC(=O)c2cccnc2C)Cc2cc(OC)ccc2O1 (stereo not drawn) | -0.526% (inactive) |  |
| CN(c1ccc2nc3ccccc3c(=O)n2n1)C1CCCCC1 | 0.372% (inactive) |  |
| Cc1cc(C(=O)NCC2Cc3cccc(-c4cncnc4)c3O2)c(C)o1 (stereo not drawn) | 0.573% (inactive) |  |
| O=[N+]([O-])c1ccccc1N/N=C1\CCc2ccccc21 | 1.04% (inactive) |  |
